The record followed here is PubChem BioAssay AID602293 (National Center for Advancing Translational Sciences (NCATS), 2012).

Each structure is given as a SMILES string. Screen size: about 1,300 compounds; about 30 (2%) were called active. Roughly 10% stayed inconclusive and do not appear here. The call rests on the fitted dose curve; in most records, active means well fitted inhibition curve with a large enough effect; inconclusive means small, poorly fitted or top-dose-only effect; inactive means flat fitted curve, though single readings scatter. The list comes from a sample in which actives are over-represented; it also holds similar structures and randomly drawn compounds. Entries that show only a call come without a potency.

The nature of this test: qHTS for antagonists of the Thyroid Stimulation Hormone Receptor: Hit Validation in HTRF Activity in a Luteinizing Hormone Receptor Cell Line. The note with it: LHR-expressing cell line, cAMP HTRF, antagonist mode; series mostly up to 58 µM. The procedure, abridged:
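Counter-screen on LH receptor–transfected HEK 293 cells: 30 min compound exposure at room temperature in medium containing 100 uM RO 20-1724 phosphodiesterase inhibitor. Cellular cAMP read by competitive HTRF after lysis with d2-cAMP and anti-cAMP antibody (330 nm excitation; 615/660 nm emission).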
(In general: In qHTS, concentration-response curves come from the screen itself.)
Regarding `COc1ccc(CN(C)C(=O)COC(=O)c2ccc(-c3ccccc3)cc2)c(OC)c1OC`, the Potency entry was “inactive”.

As for `CCOc1ccccc1N1CCN(C(=O)CCCN2C(=O)c3cccc4cccc(c34)C2=O)CC1`, the Potency entry was “inactive”.

Turning to `Cc1ccc(-c2nc3ccc(C(=O)O)cc3nc2-c2ccc(C)cc2)cc1`, the Potency entry was “inactive”.

As for `Cn1c2c(c(=O)[nH]c1=O)C(c1ccc(O)cc1)C1=C(N2)c2ccccc2C1=O` (stereo not given), the Potency result is “inactive”.

As to `CC(=O)NC1=C(Nc2ccc(N(C)C)cc2)C(=O)c2ccccc2C1=O`, the Potency result was “inactive”.

Consider `CC1CCc2nc(NC(=O)CSc3nc4ccccc4o3)sc2C1` (stereo not given), for which the Potency entry is “inactive”.

As to `CC(Sc1nn(-c2ccc(F)cc2)c(=S)s1)C(=O)c1c(N)n(C)c(=O)n(C)c1=O` (stereo not given), the Potency entry was “inactive”.

For the molecule `CSc1nsc(NC(=O)OCc2ccc(Cl)cc2)n1`, the Potency result was “inactive”.

For `Cc1ccc(-c2cc(C(=O)Nc3ccncc3)c3ccccc3n2)cc1`, the Potency entry was “inactive”.

Regarding `Cn1c(=O)c(C(=O)NNC(=O)c2cccc(Cl)c2)c(O)c2ccccc21`, the Potency entry is “inactive”.

`COc1cccc(CN(C)C(=O)c2ccc(OCC(=O)Nc3cccc(C(F)(F)F)c3)c(OC)c2)c1`: the Potency result was “inactive”.

For `Cc1cccc(N2CCN(S(=O)(=O)c3ccc4c(c3)NC(=O)CS4)CC2)c1C`, the Potency result was “inactive”.

Turning to `CCOc1ccc2nc(SC3CC(=O)N(c4ccccc4)C3=O)sc2c1` (stereo not given), the Potency entry is “inactive”.

Regarding `COC(=O)Cn1c(=NC(=O)CSC(C)=O)sc2ccccc21`, the Potency entry is “inactive”.

Turning to `CC(C)Cn1c(-c2csc3c2CCCC3)n[nH]c1=S`, the Potency entry is “inactive”.

As to `COc1cc2cnc(-c3ccccc3)c(-c3ccc(C#N)cc3)c2cc1OC`, the Potency result is “inactive”.

On to `CN(C)S(=O)(=O)c1cccc(-c2nnc(SCc3ccc4c(c3)OCCO4)o2)c1`, for which the Potency entry was “inactive”.

As for `CCCCOc1ncnc2c1[nH]c1ccccc12`, the Potency result is “inactive”.

For `COc1ccc(S(=O)(=O)Nc2ccccc2C(=O)Nc2nc(-c3ccc(F)cc3)cs2)cc1OC`, the Potency entry is “inactive”.

Turning to `CC(C)C[C@H](N)c1nnc(S(=O)(=O)Cc2ccc(F)cc2)o1`, the Potency result was “inactive”.

Consider `N=c1oc2ccccc2cc1C(=O)NC1CCCCCC1`, for which the Potency entry is “inactive”.

Turning to `CCOc1cc(C(=S)N2CCOCC2)ccc1OC(=O)c1ccccc1`, the Potency result is “inactive”.

As to `O=c1c(Sc2ccccc2)c(C(F)(F)F)[nH]n1-c1ccccc1`, the Potency entry was “inactive”.

As to `CC(=O)Oc1c(I)cc(I)cc1C(=O)Nc1ccc(Cl)cc1`, the Potency result is “inactive”.

In the case of `CCn1nc([N+](=O)[O-])c(C(C#N)c2nc3cc(C(F)(F)F)ccc3s2)c(Cl)c1=O` (stereo not given), the Potency entry is “inactive”.
